DT40 TDP1 CPT: qHTS for Inhibitors of human tyrosyl-DNA phosphodiesterase 1 (TDP1): qHTS in cells in presence of CPT; 420,000 compounds, 12% hits; AID 686979, 2013; chicken DT40 Tdp1-/-;hTDP1 cells + 20 nM CPT, ATP luminescence, 48 h; Potency, µM (highest dose often 46.2 µM), inactives show at the top dose activity change, negative = growth inhibition, most hits filed as inhibitors; note: nearly all actives have a fitted effect of over 55% in size
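Chicken DT40 Tdp1-/- cells stably complemented with human TDP1 were seeded at 400 cells/well in medium containing 20 nM camptothecin, exposed to pin-transferred compounds, and grown at 37 °C for at least 48 hr. Viability was read as ATP luminescence.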
KB-3-1 cytotox: qHTS assay for MDR1-selective chemotherapeutics: Primary screen using the parental adenocarcinoma cell KB-3-1 | KB-3-1 viability, CellTiter-Glo ATP luminescence, 72 h | Potency, µM (doses to about 46.1 µM), usual class: cytotoxic | 400,000 compounds, 1.4% hits; note: nearly all actives have a fitted effect of over 60% in size
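Cytotoxicity in the drug-sensitive parental line KB-3-1 was scored as loss of CellTiter-Glo luminescence following 72 h incubation with compound. Values come from curve fitting of normalized concentration-response data.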
HT1080NT lethal: qHTS for induction of synthetic lethality in tumor cells producing 2HG: qHTS for the HT-1080-NT fibrosarcoma cell line | AID 686970, 2013 | 360,000 compounds, 1.6% hits | Potency, µM (series often up to 46.1 µM), for the others: top-dose activity, negative = less viability, hits mostly cytotoxic | HT-1080-NT fibrosarcoma viability, CellTiter-Glo ATP luminescence, 48 h;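 note: NT is the 2HG producing partner of a matched IDH1 knockdown line; 0% = DMSO-treated cells and -100% = media-only wells without cells; nearly all actives have a fitted effect of over 55% in size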
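Read-out is CellTiter-Glo luminescence after 10 minutes at room temperature, following 48 hours' compound treatment of HT-1080-NT cells (750 cells/well, RPMI, 5% FBS, 37 degrees C).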
DT40 TDP1 no CPT: qHTS for Inhibitors of human tyrosyl-DNA phosphodiesterase 1 (TDP1): qHTS in cells in absence of CPT; AID 686978, 2013; 420,000 compounds, 15% hits; Potency, µM (titrated, usually from 46.2 µM), without a hit: top-dose activity change, negative = growth inhibition, most hits filed as inhibitors; DT40 Tdp1-/- hTDP1 cells, no CPT, ATP luminescence, 48 h; note: nearly all actives have a fitted effect of over 55% in size
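Growth kinetics read by CellTiter-Glo luminescence after ≥48 hr at 37 °C. Cells: DT40 Tdp1-/- stably carrying human TDP1, 400 per well, compound exposure in the absence of CPT (DMSO vehicle).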
KB-V1 cytotox: qHTS assay for MDR1-selective chemotherapeutics: Primary screen using the drug-selected MDR subline cells KB-V1 | KB-V1 MDR cells viability, CellTiter-Glo, 72 h | 400,000 compounds, 3.4% hits | AID 1347076, 2019 | Potency, µM (highest dose often 46.1 µM), actives largely listed as cytotoxic; note: nearly all actives have a fitted effect of over 60% in size
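qHTS viability screen in drug-selected KB-V1 MDR cells: 72 h compound treatment at 37 degrees C, ATP luminescence end point.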
HT1080 IDH1KD tx: qHTS for induction of synthetic lethality in tumor cells producing 2HG: qHTS for the HT-1080-IDH1KD cell line. HT-1080 IDH1 knockdown viability, ATP luminescence, 48 h. 360,000 compounds, 2% hits. AID 686971, 2013. Potency, µM (highest dose often 46.1 µM), for inactives: at the highest dose activity, negative = toxicity, usual class: cytotoxic;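 note: 0% = DMSO wells and -100% = cell-free medium wells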
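% activity derives from luminescence (CellTiter-Glo), normalised to DMSO and no-cell wells. HT-1080-IDH1KD cells, 750/well, had 48 h compound exposure at 37 °C.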
* = called active by the depositor; i = inactive; ? = inconclusive; / = no result given. This is a sample that favours compounds with a hit; in the whole collection about 19% have one here. Calls come from the whole dose curve; as a rule, active = well fitted curve in the direction sought with a large enough effect; inconclusive = small, poorly fitted or top-dose-only effect, or another doubt; inactive = no such curve, though single readings can be large; an effect the other way counts as inactive or inconclusive. Unless noted, % is set by controls: 0 for no effect and ±100 for the full control effect; potency is the fitted concentration of half-maximal effect.

SMILES	DT40 TDP1 CPT	KB-3-1 cytotox	HT1080NT lethal	DT40 TDP1 no CPT	KB-V1 cytotox	HT1080 IDH1KD tx
COc1ccc(OCC(=O)N2CCN(c3nnc(-c4ccc(C)cc4)c4ccccc34)CC2)cc1	16µM*	?	?	16µM*	5.2µM*	?
Cc1ccc(-n2c(C)nc3c(cnn3-c3ccc(F)cc3)c2=O)cc1	18µM*	i	-16%	15µM*	i	?
COc1cc2c(cc1OC)C(COc1ccccc1OC)N(C(=O)c1ccco1)CC2 (centres undefined)	1%	i	-17%	-2%	?	0%
Cc1ccc2c(c1)-c1onc(C(=O)N3CCN(c4cc(Cl)ccc4C)CC3)c1CO2	/	i	/	/	i	/
CCOC(=O)N1CCC(N(C(=O)Nc2ccc(CC)cc2)C(C)CC)CC1 (centres undefined)	?	i	-6%	23µM*	i	-1%
CCCSc1nc2c(c(=O)[nH]1)C(c1ccc(F)cc1F)CC(=O)N2 (centres undefined)	?	i	/	?	i	/
CCOCCSc1c(C)cnc2c1c(=O)n(C)c(=O)n2C	-7%	/	/	-16%	/	/
O=C(c1cccc2ccccc12)C1CCCN(C(=O)CCc2cnccn2)C1 (centres undefined)	?	i	-6%	8.2µM*	i	-8%
CC(NC(=O)c1ccc(Cl)cc1)c1nnc(SCC(=O)NC2=NCCS2)n1C (centres undefined)	5%	i	-3%	-5%	i	15%
CCc1[nH]nc(C(=O)N2CCCC(C(=O)c3cccc(OC(C)C)c3)C2)c1C (centres undefined)	?	?	-13%	16µM*	i	-9%
O=C(/C(=N/N=C/c1ccc(O)c(O)c1)c1ccccc1)c1ccccc1	7.3µM*	i	?	8.2µM*	i	?
C=CCNC(=S)NNC(=O)C(CCCC)CC(C)(C)O (centres undefined)	8.2µM*	i	9%	7.3µM*	i	12%
C=CCCc1ccc(C#N)c(SCc2c(C(=O)OCC)c3cc(OC(C)=O)c(Br)cc3n2C)n1	21µM*	?	?	29µM*	2.6µM*	-13%
Cc1ccc(Cl)c2c(N=Nc3ccccc3)c(O)[nH]c12	-13%	i	-3%	-26%	i	-6%
CCC(C)N1C(=O)CN(C2CCCCCC2)C(=O)C1c1ccccc1F (centres undefined)	-1%	i	-18%	?	?	4%
CCOC(=O)C1CCN(C2CC(=O)N(c3cccc(Cl)c3)C2=O)CC1 (centres undefined)	0%	i	3%	-4%	i	0%
COc1cccc(CNC(=O)CNS(=O)(=O)c2ccc3nc(C)sc3c2)c1	?	/	/	15µM*	/	/
COc1ccc(-c2ccc3nncn3c2)cn1	13%	i	3%	0%	i	14%
CCOc1c2ccc(C(=O)NCc3ccco3)cc2nn1CCOC	-2%	i	17%	0%	i	6%
CC(=O)c1ccc(NC(=O)Cn2c(=O)cc(C)c3c(C)nn(-c4cccc(F)c4)c32)cc1	-5%	i	/	3%	i	/
COc1ccccc1N(CC(=O)NC1CCCC1)S(=O)(=O)c1ccc(C)cc1	-21%	i	1%	-22%	?	1%
CC(OC(=O)CCc1ccccc1)C(=O)Nc1ccc(Cl)cn1 (centres undefined)	0%	i	4%	-2%	i	6%
CCN(CC)S(=O)(=O)c1ccc(N2CCCC2)c(NS(=O)(=O)c2ccc(OC)cc2)c1	?	i	-2%	16µM*	4.1µM*	0%

Source: PubChem BioAssay
